{"source": "paper PMC8384837", "about": "“Expanding the binding specificity for RNA recognition by a PUF domain”"}
{"target": "PUM1 PUF domain R1-RRT (Homo sapiens, UniProt Q14671 828-1176, S863R;Q867T)", "sequence (Q14671 828-1176 S863R/Q867T)": "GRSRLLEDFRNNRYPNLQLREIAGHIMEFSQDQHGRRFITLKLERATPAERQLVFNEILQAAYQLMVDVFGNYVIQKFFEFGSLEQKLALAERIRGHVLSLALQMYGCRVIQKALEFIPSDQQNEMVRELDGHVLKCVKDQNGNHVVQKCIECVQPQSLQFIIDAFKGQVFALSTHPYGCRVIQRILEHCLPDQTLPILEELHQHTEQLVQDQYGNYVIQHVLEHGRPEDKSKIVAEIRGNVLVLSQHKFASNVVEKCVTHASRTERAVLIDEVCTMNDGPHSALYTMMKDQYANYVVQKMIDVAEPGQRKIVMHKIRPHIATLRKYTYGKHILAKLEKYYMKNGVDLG", "assay": "yeast three-hybrid, YBZ-1, SC-Leu-His + 0.5 mM 3-AT, 4 days", "conditions": "tags: N-Gal4 AD-HA kept; label: inside an RPR1-promoter hybrid RNA with tandem MS2 sites; ssRNA", "how_it_was_run": "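Matching RNA elements and Pumilio-1 PUF domain libraries, randomized at the three base-contacting residues of every repeat, were co-expressed from a centromeric plasmid in strain YBZ-1 (LexA–MS2 coat fusion, HIS3 reporter). The repeat regions were PCR-amplified and Illumina-sequenced from cells grown four days on SC-Leu (input) or SC-Leu-His + 0.5 mM 3-AT (selection). The interaction score is the log change in variant frequency from input to selection. It is computed in log2, with a pseudocount of 1 for absent variants.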"}
{"sequence": "GGCUAGAACUAGUGGAUCCCCCGGCGCCCGGCGGCUCGAGCCCGGGUAAGUGUAAAUCGUCUGCAUGCCGCCGGGCGCCAUGCCUGCAGGUCGACUCUAGAAAACAUG", "binding signal": "4.11 log2 enrichment (interaction score)"}
{"sequence": "GGCUAGAACUAGUGGAUCCCCCGGCGCCCGGCGGCUCGAGCCCGGGUAAGUGUAAAUGGUCUGCAUGCCGCCGGGCGCCAUGCCUGCAGGUCGACUCUAGAAAACAUG", "binding signal": "1.65 log2 enrichment (interaction score)"}
{"sequence": "GGCUAGAACUAGUGGAUCCCCCGGCGCCCGGCGGCUCGAGCCCGGGUAAGUGUAAAUUGUCUGCAUGCCGCCGGGCGCCAUGCCUGCAGGUCGACUCUAGAAAACAUG", "binding signal": "4.21 log2 enrichment (interaction score)"}
